Shown is part of a subset that was picked to be rich in hits.
CD40 NFkB inh – CD40 pathway inhibition in BL2 cells. AID 1053188. BL2 NF-kB luciferase reporter, CD40L-induced, 4 h. inhibition, % at 10 µM. 83,000 compounds, 0.94% hits;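 active = mean inhibition of at least 50% with a set share of replicates also reaching that level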
A number is an active result; 0 = inactive; + = active, no number; [ ] = another dose, or the depositor's remark.

SMILES	CD40 NFkB inh
COCC(=O)Nc1ccc2c(c1)C(=O)N(C)[C@@H]1CC[C@@H](CC(=O)N3CCc4ccccc4C3)O[C@H]1CO2	0
O=C([C@@H]1[C@@H](CO)[C@@H]2Cn3c(cccc3=O)[C@H]1N2C(=O)c1ccccn1)N1CCCCC1	0
N#C[C@@H]1[C@H](c2ccc(C#Cc3cccc(F)c3)cc2)[C@H](CO)N1C(=O)C1CCOCC1	0
O=c1oc(-c2cccnc2)nc2ccccc12	0
Cc1cccn2c(=O)nc(SCC(=O)NCc3ccc(F)cc3)nc12	0
CC(=O)Nc1ccc(Sc2ccc([N+](=O)[O-])o2)cc1	86
O=C(COc1ccccc1)Nc1nnc(S(=O)(=O)N2CCCCCC2)s1	0
COc1ccc(C#Cc2ccc3c(c2)[C@@H]2[C@@H](CCN2S(=O)(=O)c2ccccc2C)[C@@H](CO)N3C)cc1	0
CC1(C)CC(=Cc2ccccc2[N+](=O)[O-])C(=O)c2ccccc21	0
CN(C)CCCCOc1ccc(F)cc1	0
O=C(CN1CCOCC1)N1CCCCN2[C@@H](CO)[C@@H](c3ccc(/C=C/c4ccccc4)cc3)[C@@H]2C1	0
c1ccc2nc(-c3nc4ccccc4o3)ccc2c1	81.8
CC(=NNC(=S)N1CCN(c2ccccn2)CC1)c1ccccn1	0
CC(=NNC(=S)N1CCN(C2CCCCCC2)CC1)c1ccccn1	51.5
CCn1c(-c2ccccc2)c(C(=O)CCl)c2ccccc21	0
C[C@@H]1CN([C@@H](C)CO)C(=O)CCCn2cc(nn2)CO[C@@H]1CN(C)C(=O)Nc1ccc(C(F)(F)F)cc1	0
Cc1ccc(S(=O)(=O)N2CC=C(N)N2)cc1	0
C[C@@H]1CCCCO[C@H](CN(C)Cc2ccc(Cl)c(Cl)c2)[C@@H](C)CN([C@H](C)CO)C(=O)c2cc(NS(=O)(=O)c3cccs3)ccc2O1	0
Cc1sc2nc(-c3ccco3)oc(=O)c2c1C	0
CCOc1cccc(-c2csc(C3COc4ccccc4O3)n2)c1 (stereo not given)	0
O=c1onc(-c2ccccc2)c2ccccc12	0
O=C(Nc1nc2c(s1)CCCC2)Oc1ccccc1	0
S=C(NCc1ccc(Cl)cc1)N1CCN(c2ccccn2)CC1	0
OCCNCCCCOc1ccc(F)cc1	0
CN(C)CC(=O)N1[C@H](C#N)[C@@H](c2ccc(/C=C/c3ccccc3)cc2)[C@H]1CO	0
SMILES	CD40 NFkB inh
O=C(c1cccnc1)N1CC[C@@H]2[C@H](CO)Nc3ccc(-c4cccc(F)c4)cc3[C@@H]21	0
O=C(CC(=O)c1ccccc1)c1ccccc1	0
CNC[C@H]1OCCCC[C@@H](C)Oc2ccc(NS(=O)(=O)c3ccc(F)cc3)cc2C(=O)N([C@@H](C)CO)C[C@H]1C	0
C[C@H]1CN([C@@H](C)CO)C(=O)c2ccccc2-c2ccccc2CO[C@@H]1CN(C)S(=O)(=O)c1cccs1	0
Cc1ccc(S(=O)(=O)N2[C@@H]3CNC[C@H]2C3c2ccc(-c3cccc(C#N)c3)cc2)cc1 (stereo not given in full)	0
N#Cc1cccc(-c2ccc3c(c2)[C@@H]2[C@@H](CCN2C(=O)CN2CCOCC2)[C@@H](CO)N3)c1	+[25 µM]
CCC(=O)c1ccc2c(c1)OCCO2	0
C[C@@H]1CN([C@H](C)CO)C(=O)CCCn2cc(nn2)CO[C@@H]1CN(C)C(=O)Oc1ccccc1	0
O=C(c1cc2c(c(-c3cccc(Br)c3)n1)[C@H](CCO)NC2)N1CCCCC1	0
Cc1ccc(-c2ccccc2[C@@H]2[C@@H](C#N)N(C(=O)NC3CCCC3)[C@H]2CO)cc1	0
Cc1[nH]c2ccccc2c1C(c1ccccn1)N1CCC(C(N)=O)CC1 (stereo not given)	62
Cc1cc(C)n2nc(C(=O)Nc3cccc(S(=O)(=O)N(C)c4ccccc4)c3)nc2n1	0
Cc1nc(C)c(NC(=O)N2CCc3ccccc32)cc1NC(=O)N1CCc2ccccc21	0
CCc1nnc(NC(=O)c2cc3c(s2)CCCCC3)s1	0
C(=Cc1cnc2ccccc2n1)c1ccc2c(c1)OCO2	98
O=C(N/N=C/C1CCCCC1)c1ccccn1	0
O=C(c1ccc(-c2ccc([N+](=O)[O-])cc2)o1)N1CCCCCCC1	0
O=C(O)C[C@H]1C[C@H]2c3cc(NC(=O)Nc4ccc(C(F)(F)F)cc4)ccc3O[C@H]2[C@H](CO)O1	0
COc1ccc(NC(=O)Nc2ccc3c(c2)C(=O)N([C@@H](C)CO)C[C@H](C)[C@@H](CN(C)S(=O)(=O)c2ccc(OC)cc2)O3)cc1	0
C[C@@H]1CN([C@H](C)CO)C(=O)c2cc(NS(=O)(=O)c3ccc(Cl)cc3)ccc2O[C@@H](C)CCCCO[C@H]1CN(C)Cc1ccc(Cl)c(Cl)c1	0
O=C(Nc1ccccn1)c1ccc(C(=O)c2ccccc2)cc1	0
N#Cc1ccc(-c2ccc3c(c2)[C@H]2[C@H](CCN2C(=O)C2CC2)[C@@H](CO)N3)cc1	68
Cc1cccc(-c2ccc([C@@H]3[C@@H](CO)N4CCCCN(S(=O)(=O)c5ccccc5F)C[C@@H]34)cc2)c1	0
O=C(c1cc(-c2ccc3c(c2)OCO3)on1)N1CCN(c2ccccc2)CC1	0
Cc1ccc(COc2ccc(CNCCCN3CCCCCC3=O)cc2)cc1	0
SMILES	CD40 NFkB inh
COc1ccccc1S(=O)(=O)N[C@@H]1CC[C@@H](CCNC(=O)C2CCCC2)O[C@H]1CO	0
CCN(CC)S(=O)(=O)c1ccc2c(c1)nc(CCC(=O)Nc1ccccc1Cc1ccccc1)n2CC	0
O=C(Nc1ccccc1F)N1C[C@H]2[C@@H](c3ccccc31)[C@@H](CO)N2C(=O)C1CCOCC1	0
Cc1nc(NCc2ccco2)c2c(C)c(C)sc2n1	49
CC(=O)N(C)C[C@@H]1OCc2ccccc2-c2ccccc2C(=O)N([C@@H](C)CO)C[C@@H]1C	0
CC(=O)Nc1ccc(SC(Sc2ccc(NC(C)=O)cc2)c2ccccc2)cc1	0
CN(C)C(=O)C[C@H]1CC[C@@H]2[C@@H](COc3ccc(NC(=O)C4CCCC4)cc3C(=O)N2C)O1	0
COC(=O)CN1C(=S)N(c2ccc(F)cc2)C(=O)C1CC(=O)Nc1ccccc1 (stereo not given)	0
O=C(O)CCC(=O)c1ccc2c(c1)OCCO2	0
O=C(NC(=O)c1ccccc1)Nc1ccccn1	108.1
Cc1ccc(OCc2cc(C(=O)N(C)Cc3cc(C4CC4)n[nH]3)no2)cc1C	0
O=C(c1cnccn1)N1CC(=O)N2[C@@H](CO)[C@H](c3ccc(C#CC4CC4)cc3)[C@@H]2C1	0
Cn1c(-c2ccccc2)c(C(=O)CCl)c2ccccc21	71.5
COC(=O)c1ccccc1-c1c2ccc(=N)cc-2oc2cc(N)ccc12	49.3
N=c1cc(C2(O)CCCCC2)n2c(nc3ccccc32)s1	65.8
N#Cc1ccc(-c2ccc3c(c2)[C@H]2[C@H](CCN2C(=O)C2CCC2)[C@@H](CO)N3)cc1	0
C[C@@H]1CN([C@@H](C)CO)C(=O)c2c(c3ccccc3n2C)-c2ccccc2CO[C@H]1CN(C)Cc1ccc2c(c1)OCO2	0
O=C(c1cc(-c2ccc3c(c2)OCO3)on1)N1CCOCC1	48.3
C[C@H]1CN([C@@H](C)CO)C(=O)c2c(c3ccccc3n2C)-c2ccccc2CO[C@H]1CN(C)C(=O)c1ccncc1	0
CC(=O)N(C(C)=O)c1ccc(Oc2ccc(Oc3ccc(N(C(C)=O)C(C)=O)cc3)cc2)cc1	0
CC(C)c1ccc(OCC(=O)NCCO)cc1	0
O=C1C(=Cc2cccc(F)c2)Cc2ccccc21	0
Cc1cc(C)nc(SCC(=O)NC(=O)c2ccccc2O)n1	0
Cc1ccc(NC(=O)CSc2ncc3ccccn23)cc1C	0

High-throughput results: PubChem, Broad Institute
